Cruzain Triton – blocks cruzain activity in presence of Triton detergent | P25779 | purified cruzain, Z-FR-AMC fluorescence, 0.01% Triton | 200,000 tested, 0.43% active | Potency, µM, inactives show max response, negative = inhibition, actives largely listed as inhibitors | AID 1478;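 note: plate controls were neutral wells for no effect and buffer without enzyme for full effect; nearly all actives have a fitted effect of over 40% in size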
Target sequence (P25779 123-467 limits assumed): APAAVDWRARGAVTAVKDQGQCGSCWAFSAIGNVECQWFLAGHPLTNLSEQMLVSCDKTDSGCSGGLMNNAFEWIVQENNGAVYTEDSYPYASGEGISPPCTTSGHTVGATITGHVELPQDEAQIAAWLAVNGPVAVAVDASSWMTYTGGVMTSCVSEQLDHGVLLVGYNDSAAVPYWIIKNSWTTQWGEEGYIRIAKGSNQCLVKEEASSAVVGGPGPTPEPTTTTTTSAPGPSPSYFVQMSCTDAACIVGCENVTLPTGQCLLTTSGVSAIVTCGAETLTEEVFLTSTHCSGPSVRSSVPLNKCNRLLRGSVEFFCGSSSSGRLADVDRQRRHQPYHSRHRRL
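Read-out: AMC fluorescence (360 nm excitation, 450 nm emission), four reads over 2 min, first-to-third difference used. Conditions: cruzain 1.5 nM, Z-FR-AMC 2 uM, pH 5.5 acetate, 5 mM DTT, 0.01% Triton X-100.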
Cruzain noTriton – inhibitors of Trypanosoma cruzi cruzain without detergent | P25779 | purified cruzain, Z-FR-AMC fluorescence, no detergent | Potency, µM, for inactives: max response, negative = inhibition, most hits filed as inhibitors | 200,000 tested, 2.3% active | AID 1476;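 note: plate controls were enzyme without inhibitor for no effect and buffer without enzyme for full effect; nearly all actives have a fitted effect of over 40% in size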
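Detergent-free condition (0.00005% Triton X-100) in acetate buffer pH 5.5 with DTT. 1.5 nM enzyme and compound were pre-mixed 15 min, then 2 uM Z-FR-AMC substrate added; reaction progress from fluorescence change between first and third reads (60 s).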
* hit, by the source's call; ? = inconclusive. Rows were chosen to be rich in hits. Some 2.5% of all compounds tested hit in one or more screens of this group. Calls come from the whole dose curve; as a rule, active = well fitted curve in the direction sought with a large enough effect; inconclusive = small, poorly fitted or top-dose-only effect, or another doubt; inactive = no such curve, though single readings can be large; an effect the other way counts as inactive or inconclusive. Potency is the fitted concentration of half-maximal effect.

SMILES	Cruzain Triton	Cruzain noTriton
O=C(Cc1ccc(Cl)cc1)Nc1ccccc1Sc1ccccc1	-8.0%	-17.0%
O=C(CCCOc1ccc(Cl)cc1Cl)NNC(=O)c1ccc(NC(=O)c2ccccc2)cc1	-4.5%	3.98µM*
CCS(=O)(=O)N1CCc2cc(C(=O)Nc3ccc(OC)c(Cl)c3)ccc21	-7.7%	22.8%
CCOc1ccc(NC(=O)N(Cc2cn(CC)c3ccccc23)C2CCCCCC2)cc1	4.2%	-6.2%
CCCCCN1C(C(=O)c2ccccc2)=C(NC(=O)c2ccccc2Cl)c2ccccc2S1(=O)=O	-5.5%	10µM*
Cc1ccc(C)c(NC(=O)N2CCN(C(=O)c3nsc4ccccc34)CC2)c1	-3.1%	-4.8%
CCOc1cc(C(=O)O)cc(Cl)c1OCC#N	4.1%	1.9%
Cc1sc(NC(=O)Cc2ccc3c(c2)OCO3)nc1-c1ccc2c(c1)CCN2C(=O)c1cccc(F)c1	-1.5%	7.94µM*
Cc1ccc(NC(=O)c2cnn3c(C(F)F)cc(-c4ccccc4)nc23)cc1F	-2.6%	0.4%
COc1ccc(-c2onc3ccc(Cl)cc23)cc1	-5.1%	-4.7%
O=S(=O)(Nc1nc2ccccc2nc1N1CCc2ccccc2C1)c1ccc(Br)cc1	-4.3%	7.94µM*
Cc1cc(C)cc(OCc2ccc(C(=O)O)o2)c1	13.5%	-3.2%
CSCCC(NC(=O)c1ccc(Cl)cc1)C(=O)OCC(=O)Nc1cc(Cl)ccc1C#N (stereo unspecified)	25.1µM*	-28.7%
CC12CC[C@@H]3c4ccc(OP(=O)(O)O)cc4CCC3C1CCC2=O (stereo partly specified)	11.2%	3.5%
CCCCN(CC)C(=O)c1cc2c(=O)n3ccccc3nc2n1C	-2.1%	-9.4%
Cc1nnc(SCC(=O)Nc2ccc(S(=O)(=O)N3CCCC3)cc2)n1N	2.5%	-5.6%
Cc1ccc2nc(-c3ccc(NC(=O)CN4C(=O)c5ccccc5C4=O)cc3)sc2c1	-0.3%	-9.5%
COc1cc(OC)cc(C(=O)Nc2ccc(S(=O)(=O)N3CCCCC3c3cccnc3)cc2)c1 (stereo unspecified)	-2.2%	-2.8%
Cc1ccc(CN2C(=O)C3CCCN3c3ccc(C#N)cc32)cc1 (stereo unspecified)	-0.5%	10µM*
COC(=O)c1cc(OC)c(OC)cc1N	-2.0%	-23.7%
CCOC(=O)Nc1ccc(C)cc1C	4.5%	0.8%
CC1=C(C(=O)OCc2ccc3c(c2)OCO3)C(c2ccccc2OCc2ccccc2)NC(=O)N1 (stereo unspecified)	-0.7%	15.8µM*
O=C1OCCN1C(=O)[C@H]1[C@H](c2ccc(F)cc2)C(c2ccc(F)cc2)=NN1c1ccccc1	-3.5%	?
O=C(c1ccc2c(c1)OCCO2)N(Cc1cccnc1)c1nc2ccc(F)cc2s1	2.8%	-4.2%
COc1ccc(OC)c(C(=O)CN2CCN(S(=O)(=O)c3ccc(Br)cc3)CC2)c1	1.9%	25.1µM*
SMILES	Cruzain Triton	Cruzain noTriton
Cc1ccc2nc(N3C(=O)C(O)=C(C(=O)c4cc5ccccc5o4)C3c3cccs3)sc2c1 (stereo unspecified)	15.8µM*	9.2%
Cc1cccc(NC(=O)Cn2c(=O)n(CCc3c[nH]c4ccccc34)c(=O)c3cccnc32)c1	-2.1%	25.1µM*
Cc1ccc(OCCn2nnc3sc4c(c3c2=O)CCC(C)C4)cc1 (stereo unspecified)	-0.1%	-6.4%
CCOc1ccc(C2C(C#N)=C(N)N(c3sc4c(c3C#N)CCCC4)C3=C2C(=O)CCC3)cc1 (stereo unspecified)	-3.4%	-5.8%
CCOC(=O)c1sc2ccccc2c1S(=O)(=O)N1CCN(c2cccc(OC)c2)CC1	-2.5%	-11.5%
COc1cc2c(cc1OC)[C@@]13CCN4C=C5CCO[C@H]6CC(=O)N2[C@@H]1C6[C@H]5C[C@H]43 (stereo partly specified)	3.1%	2.7%
CCc1cccc(NC(=O)c2c(N3CCCC3=O)c3cc(C)ccc3n2C)c1	-11.5%	7.2%
COc1cccc(-n2nnc(-c3nc(-c4ccccc4F)no3)c2C)c1	3.1%	-1.1%
O=C(O)CCC(=O)NNC(=O)CCCOc1ccc(Cl)cc1Cl	2.2%	-9.0%
Cc1ccc(OCCSc2nnc(NC(=O)c3ccco3)s2)cc1	3.7%	25.1µM*
Cc1cccc(NC(=O)C(Cc2ccccc2)n2cccc2)c1C (stereo unspecified)	-7.2%	5.4%
O=C(Nc1nnc(SCc2cccc3ccccc23)s1)C1COc2ccccc2O1 (stereo unspecified)	-3.4%	25.1µM*
CCn1c2ccccc2c2cc(/C=N/NC(=O)c3cccc(C)c3)ccc21	6.6%	7.94µM*
Cn1c2c(c(=O)n(C)c1=O)C(c1cccc(O)c1)CC(=O)N2 (stereo unspecified)	0.1%	-3.9%
O=C1CC(c2nc3ccccc3n2CCCOc2ccccc2)CN1c1ccc(F)cc1 (stereo unspecified)	-7.7%	1.2%
COc1ccccc1Cn1c(=O)c2ccccc2n2c(Sc3ncnc4sccc34)nnc12	-1.1%	15.8µM*
O=S(=O)(c1ccccc1)c1nnn2c1nc(Nc1ccccc1)c1cc(Cl)ccc12	0.5%	7.5%
Cc1ccc(-c2cc(C(=O)OCC(=O)Nc3ncc(C(F)(F)F)cc3Cl)c3ccccc3n2)cc1	-2.8%	?
O=C(Cn1nc(-c2ccc(Cl)cc2)c2ccccc2c1=O)Nc1cccc(Br)c1	-3.5%	-8.0%
Cc1ccc(CN2CCSc3ccc(C(=O)Nc4ccc(Cl)cc4)cc32)cc1	-4.7%	7.94µM*
CC1=C(c2ccc(C)cc2)S(=O)(=O)NC1=NCCCN1CCN(c2ccccc2F)CC1	-3.8%	10.1%
CCc1noc(-c2ccc(N3CCC(C)CC3)c([N+](=O)[O-])c2)n1	-12.8%	6.3%
COc1ccccc1OCCn1c(NC(=O)c2ccc(Cl)cc2)nc2ccccc21	-2.4%	3.3%
COC(=O)c1ccc(Cn2c(SCc3cccc(C)c3)nc3ccncc32)cc1	-8.9%	?
COc1ccc(-c2noc(CSc3nc4ccccc4c(=O)n3-c3ccc(C)cc3)n2)cc1	5.2%	15.8µM*
SMILES	Cruzain Triton	Cruzain noTriton
COC(=O)C1=NN(c2ccccc2)C2(S1)S/C(=C\c1ccccc1)C(=O)N2c1ccccc1 (stereo unspecified)	2.0%	10µM*
O=C(CSc1nc2c(c(=O)[nH]1)CCC2)Nc1cccc(Cl)c1	4.0%	-2.8%
O=C1CCSC2(C(=O)N(Cc3ccc(F)cc3)c3ccccc32)N1c1ccc(Cl)cc1 (stereo unspecified)	-7.9%	-19.7%
CNc1oc(-c2ccc(C)cc2)nc1P(=O)(c1ccccc1)c1ccccc1	11.2µM*	-27.8%
CC(C)c1ccc(NC(=O)c2ccc(=O)n(Cc3ccccc3)c2)cc1	-6.8%	-1.3%
Cn1c(=NC(=O)c2ccc(S(=O)(=O)N3CCCc4ccccc43)cc2)sc2cc(S(C)(=O)=O)ccc21	-5.5%	-11.2%
C[C@@H](N)/C(N)=N/O	1.6%	0.5%
O=C(Nc1nc2c(s1)CCCC2)c1ccc(S(=O)(=O)N2CCCc3ccccc32)cc1	-1.6%	?
CCCSc1nc2c([nH]c3ccccc32)c(=O)n1C	0.0%	-3.6%
Cc1ccc(C(=O)Oc2oc(-c3ccco3)nc2C=Nc2ccccc2)cc1	10µM*	12.6µM*
COc1ccc(NC(=O)Cn2cc(S(=O)(=O)N3CCN(c4ccccc4F)CC3)c3ccccc3c2=O)cc1Cl	-1.3%	7.94µM*
Cc1cccc(-c2cccc(-c3cc(=O)oc4cc5c(cc34)OCO5)c2)c1	-0.5%	35.5µM*
COc1ccc(C(=O)Nc2ccc(-c3cc4ccccc4oc3=O)c(C)c2)cc1Br	-20.4%	25.1µM*

Source: PubChem (National Center for Advancing Translational Sciences (NCATS))
